# “And” between values parts separate entries of the source, which are not always exact repeats. Equal values may be shown once. In all, about 310,000 compounds went through this assay and about 11,000 (3.5%) were called active. Entries that show only a call come without a potency. Not shown: some 8% with an inconclusive outcome. Calls follow the shape of the dose curve; as a rule, active = well fitted inhibition curve with a large enough effect; inconclusive = small, poorly fitted or top-dose-only effect, or effect the other way; inactive = flat fitted curve, though single readings scatter. The full list was thinned out, with actives kept by preference.
# Assay: VP16 counterscreen qHTS for inhibitors of ROR gamma transcriptional activity; also: nearly all actives have a fitted effect of over 50% in size
# Details: Drosophila S2 Gal4-VP16 UAS-luciferase, luminescence, 20 h; series mostly up to 53.6 µM
# From the text: NIH Molecular Libraries Probe Production Network [MLPCN]
# NIH Chemical Genomics Center [NCGC]
# Assay Provider: Dan Littman, New York University
# The retinoic acid-related orphan receptor (ROR) gamma is a transcription factor that has a central role in the differentiation of Th17 cells, a subset of T helper cells that secrete the inflammatory cytokines IL-17, IL-17F, and IL-22. Th17 cells have been implicated in graft versus host disease, autoimmune disease and asthma. ROR gamma is induced in naive T helper cells in the presence of TGF-beta combined with IL-6, IL-21, or IL-23, and thereafter directs the expression of the Th17 lineage cytokines. To identify nonspecific inhibitors, a Drosophila Schneider cell line was stably transfected with two vectors: a gene expressing a fusion of the Gal4 DNA binding domain and VP16 transactivation domain under the control of the metallothionine promoter and a Photinus luciferase reporter regulated by the Gal4 binding site enhancer, UAS. […] Small molecule inhibitors that inhibit components common to the RORgt and VP16 assays, such as the Gal4 DNA binding domain or the UAS luciferase reporter, will be active in both assays and thus scored as nonspecific.
# For screening, 600 cells in 4 uL/well were dispensed into white solid 1536-well plates (Grenier) using a solenoid-based dispenser. Following transfer of 23 nL compound or DMSO vehicle by a pin tool, the plates were incubated 1 hr at ambient temperature, and 1 uL/well copper sulfate (700 uM final concentration) was added. The plates were centrifuged 15 s at 1000 RPM and incubated 20 hr at ambient temperature. After addition of 1.5 uL Photinus luciferase detection reagent, the plates were incubated 10 min at ambient temperature and then read by a ViewLux (Perkin Elmer) to detect luminescence.
# Potency is read from the fitted curve at half-maximal effect.
row,Structure (SMILES),Potency
1,CC(=O)N1c2ccc(S(=O)(=O)N3CCC(C(=O)N4CCN(c5ccccc5)CC4)CC3)cc2CC1C (configuration not stated),inactive
2,Cc1ccsc1C(=O)N/N=C/c1ccc([N+](=O)[O-])cc1,inactive
3,COc1cc(OC)cc(C(=O)NCCSCc2ccc(Cl)cc2)c1,inactive
4,CCCCn1c(=S)[nH]c2ncccc2c1=O,3.55 µM (active)
5,COc1ccc(S(=O)(=O)Nc2cccnc2)c(Cl)c1Cl,inactive
6,CCCCC[C@H]1CN(C2CCCCC2)C(=O)[C@@H]1CC(=O)NCc1ccc(OC)cc1,inactive
7,O=C(/C=C/c1ccc([N+](=O)[O-])o1)NNC(=O)c1ccc(F)cc1,4.47 µM (active)
8,CCn1c(=S)[nH]c2sc3c(c2c1=O)CCCCC3,1.12 µM (active)
9,Cc1nn(C)c(Cl)c1CN1CCC(Oc2ccc(C(=O)N3CCCC3)cc2)CC1,inactive
10,CS(=O)(=O)c1ccc(Cl)c(NC(=O)Nc2ccccc2)c1,inactive
11,CCn1cc(S(=O)(=O)c2cccc(C)c2)c(=O)c2cc(F)c(N3CCN(C)CC3)cc21,inactive
12,CCOC(=O)c1c(NC(=S)Nc2ccccc2)sc2c1CCN(C)C2,inactive
13,COc1cccc(OC)c1C(=O)Nc1c(C(=O)N2CCN(c3ccccn3)CC2)oc2ccccc12,inactive
14,S=C(NCCC1=CCCCC1)Nc1ccccc1,5.62 µM (active)
15,CCCn1nc(NC(=O)C(C)C)c2cc3cc(OC)ccc3nc21,inactive
16,CCN1C(=S)N[C@@H](CCc2ccccc2)[C@H](C(=O)OC)[C@H]1C,inactive
17,Cc1ccc2c(=O)cc(C(=O)NCCc3ccc(S(N)(=O)=O)cc3)oc2c1C,inactive
18,O=C(Nc1ccc(Sc2ccc(Br)cc2)cc1)c1ccco1,2.82 µM (active)
19,Cc1[nH]nc(-c2ccc(OCc3cnn(-c4ccccc4)c3)cc2O)c1Oc1ccc(Cl)cc1,3.98 µM (active)
20,COc1ccc(C(=O)NC(=S)N2CCNC(=O)C2CC(=O)OC(C)C)cc1 (configuration not stated),10 µM (active)
21,O=C(CCN1CCN(c2ccccc2)CC1)NNC(=S)Nc1ccccc1,inactive
22,COc1ccc(C(=O)Nc2ccccc2C(=O)N/N=C/c2ccc(O)c(OC)c2)cc1,0.316 µM (active)
23,Cc1ccc(/C=C2\CCn3c2nc2cc(C(=O)O)ccc2c3=O)c(C)c1,inactive

row,Structure (SMILES),Potency
1,COc1ccc(C)cc1NC(=S)N1CCOCC1,inactive
2,COc1cccc(Cn2c(=O)cnc3cncnc32)c1,inactive
3,Cc1ccc(N=Nc2c(C)[nH]n(-c3ccccc3)c2=O)cc1,inactive
4,Oc1c(Cl)cc(Cl)c(Cl)c1Cc1c(O)c(Cl)cc(Cl)c1Cl,3.16 µM (active) and 7.08 µM (active) and 3.98 µM (active)
5,CN(Cc1ccccc1)C(=O)c1ccc(COc2ccccc2)cc1,inactive
6,COc1ccc(NC(=O)C2CCC(CNC(=O)[C@@H]3Cc4ccccc4CN3)CC2)cc1 (some centres not stated),inactive
7,O=C(Nc1ccccc1Cl)Nn1cnnc1,inactive
8,Clc1ccc(CN2CCN(/N=C/c3cccnc3)CC2)cc1,inactive
9,Cc1cccc(NS(=O)(=O)c2ccc(C(=O)NCC(C)(C)N3CCOCC3)cc2)c1C,inactive
10,O=S1(=O)N=C(N(CCO)/N=C/c2ccccc2F)c2ccccc21,inactive
11,C/C(=N/NC(=O)c1ccncc1)c1ccc2c(c1)OCO2,inactive
12,CS(=O)(=O)c1ccc2nc(NC(=O)c3ccc(N4CCCC4=O)cc3)sc2c1,inactive
13,COc1nnc(-c2ccc(C)c(S(=O)(=O)N(C)C)c2)c2ccccc12,inactive
14,Cc1nc2sc(C(c3ccco3)N3CCOCC3)c(O)n2n1 (configuration not stated),inactive
15,CN(c1ccccc1)S(=O)(=O)c1cc(C(=O)OCC(=O)N2CCN(C(=O)c3ccco3)CC2)ccc1Cl,inactive
16,Cc1cccc(OCC(=O)NCC(=O)N/N=C/c2ccc(N(C)C)cc2)c1,inactive
17,Oc1ccccc1/C=N/n1c(-c2cccs2)n[nH]c1=S,inactive
18,Cc1cccc(N2C(=O)N3[C@H](c4ccc(F)cc4)[C@@H]4C(=O)N(C5CCCCC5)C(=O)[C@@H]4[C@]3(Cc3ccccc3)C2=O)c1,inactive
19,CC1CCN(CC(=O)Nc2nccs2)CC1,inactive
20,Cc1ccc(S(=O)(=O)Nc2ccc3ncccc3c2)cc1,17.8 µM (active)
21,COc1cccc(NC(=S)NCc2ccccn2)c1,inactive
22,O=C(COC(=O)c1cccs1)NCc1cccs1,inactive
23,O=C(Nc1cccc(NC(=O)c2ccccc2[N+](=O)[O-])c1)c1ccccc1Cl,inactive

row,Structure (SMILES),Potency
1,O=C(c1ccc(OC2CCN(C/C=C/c3ccc(F)cc3)CC2)cc1)N1CCCCC1,inactive
2,Cc1ccc(C(=O)CCC(=O)N(C)CC(=O)Nc2c(Cl)cccc2Cl)cc1,inactive
3,CCCn1cc(S(=O)(=O)c2ccc(C)cc2)c(=O)c2cc(OCC)ccc21,inactive
4,COc1cc(C(=O)OCC(=O)NC(C)CCc2ccccc2)cc(OC)c1OC (configuration not stated),inactive
5,CSc1c(SCc2ccccc2)cnn(Cc2ccccc2)c1=O,7.08 µM (active)
6,CCOC(=O)c1ccc(NC(=O)Cc2cccs2)cc1,inactive
7,O=S(=O)(Nc1cccc(-n2cnnn2)c1)c1cnc(Cl)c(Cl)c1,inactive
8,O=C(Nc1cccc([N+](=O)[O-])c1)Nc1ccc(Cl)cn1,inactive
9,COc1cc(/C=C/CO)cc(OC)c1O[C@@H]1O[C@H](CO)[C@@H](O)[C@H](O)[C@H]1O,inactive
10,CCOc1ccc(S(=O)(=O)N2CCCC(C(=O)N3CCC(C(N)=O)CC3)C2)cc1Cl (configuration not stated),inactive
11,Cc1ccc(S(=O)(=O)N(CC(O)CN2CCCCC2)c2cccc([N+](=O)[O-])c2)cc1 (configuration not stated),inactive
12,CSCCC(NS(=O)(=O)c1ccc(C)cc1)C(=O)NCCc1c[nH]c2ccccc12 (configuration not stated),inactive
13,O=C(/C=C/c1cccc([N+](=O)[O-])c1)N1CCN(Cc2ccccc2)CC1,inactive
14,Cc1nc2nc(SCC(=O)Nc3cccc(F)c3)[nH]c2cc1Br,inactive
15,O=C(C1CC1)N1N=C(c2ccc(Br)cc2)CC1(O)C(F)(F)F (configuration not stated),inactive
16,Cc1nc2ccc(C(=O)N/N=C/c3ccc(O)cc3)cc2[nH]1,inactive
17,COc1ccc(CS(=O)/C(Cl)=C(/Cl)C(=O)Nc2ccc(OC)nc2)cc1 (configuration not stated),3.98 µM (active)
18,Cc1cccc(NC(=O)Nc2nnc(-c3ccccc3)o2)c1,inactive
19,COCC1CCN(C(=O)CCc2nnc(C3(c4ccc(Cl)cc4)CCC3)o2)C1 (configuration not stated),inactive
20,Cc1cc(N/N=C\c2ccc(Br)cc2)nc(-n2nc(C)cc2C)n1,1.41 µM (active)
21,S=C(NCc1ccc(Cl)cc1)NC12CC3CC(CC(C3)C1)C2,3.16 µM (active)
